Test [1] can be described thus: resazurin metabolic signal in HepG2 cells – cell-based, resazurin fluorescence, 24 h, PK04 Diversity Set, profiling panel (AID 1172). Note: test concentration not given here. Conditions: HepG2 viability, higher = more signal. On the technique in general: Resazurin is reduced to fluorescent resorufin, in cell work by metabolically active cells.
Test [2] can be described thus: budding yeast growth changes without added modifier – OD600, strain BY4716, 24 h, basal condition, primary screen (AID 1173). To be noted: S. cerevisiae BY4716 growth, OD600, 24 h; higher = more signal, called active from +8 up or from −8 down.
Test [3] can be described thus: viability profiling in MM1S myeloma cells – cell-based, resazurin fluorescence, basal, 24 h, PK04 Diversity Set, profiling panel (AID 1174).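 Note: MM1S multiple myeloma cell line; test concentration not given here.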 Conditions: higher = more signal, called active from +8 up or from −8 down.
The target in test [4] is Dihydroorotate dehydrogenase (quinone), mitochondrial (Plasmodium falciparum (isolate 3D7)) (UniProt Q08210). Description: inhibition of P. falciparum DHODH – biochemical, C-terminal His tag, absorbance 600 nm, primary screen (AID 1175).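 Note: recombinant parasite enzyme with a five histidine tag at its C terminus; test concentration not given here.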 To be noted: PfDHODH enzyme, DCIP absorbance 600 nm; higher = more signal, called active from +8 up or from −8 down.
Test [5] can be described thus: inhibition of PAO1 biofilm formation – strain PAO1, LB-PBS medium, absorbance 600 nm, primary screen (AID 1176). Note: test concentration not given here. Conditions: P. aeruginosa PAO1 growth/biofilm, A600, 12 h; higher = more signal.
Test [6] can be described thus: growth modulation of vineyard yeast isolate – strain RM11-1a, OD600, basal, 24 h, primary screen (AID 1177).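 Note: cultures grown under basal conditions with no added stressor; test concentration not given here.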 To be noted: S. cerevisiae RM11-1a growth, OD600, 24 h; higher = more signal, called active from +8 up or from −8 down.
Test [7] is described as follows: growth of efflux-deficient E. coli DRC39 – strain DRC39, OD650, 24 h, E. coli filamentation inducers, primary screen (AID 1178).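 Note: growth measured as culture turbidity by optical density at 650 nm; test concentration not given here.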 Conditions: E. coli DRC39 acrAB, higher = more signal, called active from +8 up or from −8 down.
Test [8] can be described thus: growth of efflux-deficient E. coli DRC39 – strain DRC39, OD650, 48 h, E. coli filamentation inducers, primary screen (AID 1179).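 Note: screen aims at cell division blockers that make cells filament.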 Conditions: E. coli DRC39 delta-acrAB growth, higher = more signal, called active from +8 up or from −8 down.
A short description of test [9]: viability profiling in RPMI8226 myeloma cells – cell-based, resazurin fluorescence, basal, 24 h, PK04 Diversity Set, profiling panel (AID 1180).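 Note: RPMI8826 multiple myeloma cell line at 5000 cells per well; test concentration not given here.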 To be noted: higher = more signal.
The target in test [10] is E3 ubiquitin-protein ligase XIAP (Homo sapiens) (UniProt P98170). Description: small molecules binding XIAP protein – biophysical, small-molecule microarray, fluorescence 635 nm, primary screen (AID 1181).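 Note: score merges 667 nm emission and signal to noise over triplicate slides.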 To be noted: higher = more signal.

Activity calls are given as the source filed them. Unless noted, the rule behind the calls is not given here.

Sequence of Dihydroorotate dehydrogenase (quinone), mitochondrial (Plasmodium falciparum (isolate 3D7)) (Q08210 whole entry, looked up): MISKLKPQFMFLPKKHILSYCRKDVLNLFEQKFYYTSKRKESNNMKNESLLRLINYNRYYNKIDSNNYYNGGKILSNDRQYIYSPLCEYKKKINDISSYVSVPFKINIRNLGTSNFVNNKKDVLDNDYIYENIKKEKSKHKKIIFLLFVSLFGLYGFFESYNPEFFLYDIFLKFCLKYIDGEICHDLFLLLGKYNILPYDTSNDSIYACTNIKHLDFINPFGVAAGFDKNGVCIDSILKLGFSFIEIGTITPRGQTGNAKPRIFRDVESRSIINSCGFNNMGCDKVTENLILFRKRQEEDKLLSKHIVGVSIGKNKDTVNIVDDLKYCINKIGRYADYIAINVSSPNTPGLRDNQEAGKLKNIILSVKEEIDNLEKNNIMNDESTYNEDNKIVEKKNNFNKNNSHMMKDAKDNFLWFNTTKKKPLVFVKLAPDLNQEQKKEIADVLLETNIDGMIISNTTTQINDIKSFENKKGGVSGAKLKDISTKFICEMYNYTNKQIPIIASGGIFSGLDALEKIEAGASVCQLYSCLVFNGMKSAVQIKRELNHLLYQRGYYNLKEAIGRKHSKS
Sequence of E3 ubiquitin-protein ligase XIAP (Homo sapiens) (P98170 whole entry, looked up): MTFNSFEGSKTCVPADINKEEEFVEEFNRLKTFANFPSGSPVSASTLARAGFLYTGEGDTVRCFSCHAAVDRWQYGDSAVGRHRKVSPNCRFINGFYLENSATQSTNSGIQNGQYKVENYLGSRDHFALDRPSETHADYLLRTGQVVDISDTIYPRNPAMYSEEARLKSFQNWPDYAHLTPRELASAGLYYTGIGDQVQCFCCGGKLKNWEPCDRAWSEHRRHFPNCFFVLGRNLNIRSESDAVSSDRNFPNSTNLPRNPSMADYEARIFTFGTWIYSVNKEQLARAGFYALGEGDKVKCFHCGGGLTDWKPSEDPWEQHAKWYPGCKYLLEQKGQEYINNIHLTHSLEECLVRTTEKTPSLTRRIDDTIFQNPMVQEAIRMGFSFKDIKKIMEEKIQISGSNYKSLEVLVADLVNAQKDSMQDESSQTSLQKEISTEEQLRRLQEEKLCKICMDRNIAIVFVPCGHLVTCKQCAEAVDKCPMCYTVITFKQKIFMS

As for `C[N+](C)(C)CCCCCCNC(=O)[C@@H]1C[C@@H]2C(=O)NCC(=O)N2[C@@H]1c1cccc(OCCO)c1`, the z-score in [1] is 0.597; in test [2], -1.33 (inactive); in test [3], 1.26 (inactive); in test [5] it was 3.7 (inactive); in test [6] it was -0.257 (inactive); in test [7], -0.858 (inactive). Besides, the z-score was -0.765 (inactive) in [8] and 0.343 in [9]. For the same compound, the composite z-score in [4] is -2.3 (inactive); in test [10], 0.0192.
Consider `O=C(Nc1cc(Br)ccc1C(=O)NCc1cccc(O)c1)c1ccccc1`, for which the z-score in [1] was -1.11; in test [2], -0.887 (inactive); in [3], -0.407 (inactive); in test [5], 0.034 (inactive); in test [6] it was 0.659 (inactive); in test [7], 1.45 (inactive). For the same compound, the z-score in test [8] was 1.06 (inactive); in [9], -0.565. Also, the composite z-score in test [4] was 0.591 (inactive); in test [10], 0.41.
Consider `CCOC(=O)C1=CC[C@@H](c2ccc(N(CC)CC)cc2)N(S(=O)(=O)c2ccc(C)cc2)[C@H]1c1ccc([N+](=O)[O-])cc1`, for which the z-score in [1] is -0.407; in test [2], -0.0341 (inactive); in test [3] it was -0.095 (inactive); in test [5] it was 0.698 (inactive); in [6] it was -0.101 (inactive); in test [7] it was -0.19 (inactive). The z-score in test [8] is -0.0619 (inactive); in [9] it was -1.06. In addition, the composite z-score in [4] was -0.719 (inactive); in test [10], -0.0143.
Consider `CN(C)C(=O)[C@@]1(CCC(=O)OC(C)(C)C)COC(c2ccc(OCCCO)cc2)=N1`, for which the z-score was 0.791 in test [1]; -0.874 (inactive) in test [2]; 0.265 (inactive) in [3]; -0.512 (inactive) in [5]; -0.0602 (inactive) in [6]; 0.115 (inactive) in test [7]. The z-score is 0.465 (inactive) in test [8] and -0.195 in test [9]. The composite z-score in [4] is -0.883 (inactive); in [10] it was -0.0559.
As for `Cc1ccc(S[C@]2(C(=O)NCCN3CCOCC3)CC(=O)N(C3Cc4ccccc4C3)[C@@H]2c2ccc(CO)cc2)cc1`, the z-score in test [1] is -0.211; in test [2], 0.884 (inactive); in [3], -0.209 (inactive); in test [5], 0.0435 (inactive); in [6], 0.948 (inactive); in test [7] it was 0.435 (inactive). The z-score in test [8] was 0.337 (inactive); in test [9], -0.109. Also, the results for the composite z-score in test [4] and in test [10] were 0.408 (inactive) and -0.0282, respectively.
Turning to `CN(C)CCCCCCNC(=O)[C@@H]1C[C@@H]2C(=O)NCC(=O)N2[C@@H]1c1ccc(O)cc1`, the z-score is -1.01 in [1]; -1.06 (inactive) in test [2]; -1.26 (inactive) in test [3]; -0.13 (inactive) in test [5]; -0.832 (inactive) in [6]; -0.208 (inactive) in test [7]. In addition, the z-score in [8] is -0.823 (inactive); in [9] it was -1.35. Also, the results for the composite z-score in test [4] and in test [10] were -0.493 (inactive) and 0.249, respectively.
On to `COc1ccc([Si](C)(C)[C@@H]2[C@@H](CCO)O[C@]3(C(=O)N(Cc4cccc(N5C(=O)COc6ccccc65)c4)c4ccccc43)[C@H]2C)cc1`, for which the z-score was -2.07 in test [1]; 0.967 (inactive) in test [2]; -3.29 (inactive) in test [3]; 1.3 (inactive) in test [5]; 4.05 (inactive) in [6]; 0.775 (inactive) in test [7]. Besides, the values for the z-score in [8] and in test [9] were 0.295 (inactive) and -3.26, respectively. In addition, the composite z-score in test [4] was 0.737 (inactive); in test [10], 0.0424.
Turning to `[N-]=[N+]=NCc1ccccc1[C@H]1OC(c2ccc(OCCCO)cc2)=N[C@@]1(Cc1ccccc1)C(N)=O`, the z-score in [1] is 1.16; in test [2] it was -3.32 (inactive); in [3], -0.0284 (inactive); in test [5], -0.195 (inactive); in test [6] it was 1.01 (inactive); in [7] it was 0.961 (inactive). In addition, the z-score in [8] is 0.195 (inactive); in test [9] it was -0.373. Moreover, the figures for the composite z-score in [4] and in test [10] were -0.174 (inactive) and -0.124, respectively.
With `COCCOC(=O)N1C(=O)[C@@]2(c3ccccc31)[C@H](c1ccc(OCCO)cc1)N1[C@H](c3ccccc3)[C@H](c3ccccc3)OC(=O)[C@H]1[C@@H]2C(=O)NC[C@H](O)c1ccccc1`, the z-score in test [1] is 0.37; in test [2], 1.96 (inactive); in test [3], -0.261 (inactive); in test [5], 2.32 (inactive); in test [6], 2.94 (inactive); in [7], 0.271 (inactive). The z-score was 0.193 (inactive) in test [8] and -0.25 in [9]. Moreover, the composite z-score in test [4] is -1.93 (inactive); in test [10] it was -0.148.
Regarding `COC(=O)c1c(CC[C@@H](CO)NC(=O)N[C@@H](C)Cn2cc(C3(O)CCCC3)nn2)oc(C(C)=O)c1C(=O)OC`, the z-score was -1.1 in test [1]; -0.724 (inactive) in test [2]; -0.345 (inactive) in test [3]; 0.0793 (inactive) in test [5]; -0.429 (inactive) in test [6]; -0.0257 (inactive) in test [7]. Also, the figures for the z-score in [8] and in test [9] were -0.687 (inactive) and -0.88, respectively. Also, the composite z-score in test [4] was -3.31 (inactive); in [10], -0.184.
As for `C=C(COC)C(=O)CC[C@H](OC(=O)c1ccccc1-c1ccccc1C(=O)O)c1ccc(CO)o1`, the z-score in test [1] is -0.45; in test [2], 0.624 (inactive); in test [3] it was -0.176 (inactive); in test [5], 1.85 (inactive); in test [6], 0.89 (inactive); in test [7] it was -0.573 (inactive). Also, the z-score in test [8] was -0.399 (inactive); in test [9], -0.178. For the same compound, the values for the composite z-score in test [4] and in test [10] were -1.39 (inactive) and 0.0402, respectively.
`CN1C(=O)C2C=CC(C(O)COCc3ccccc3)N(Nc3ccccc3)C2C1=O` (stereo not given): the z-score in [1] was 0.425; in [2], -0.396 (inactive); in test [3], -0.825 (inactive); in test [5], -0.0346 (inactive); in [6] it was 0.328 (inactive); in test [7], -0.925 (inactive). Further, the results for the z-score in test [8] and in [9] were 0.0813 (inactive) and 0.182, respectively. Also, the composite z-score in [4] is -0.284 (inactive); in [10] it was 0.267.
Turning to `C=CC[C@@]1(C(=O)NCCN2CCOCC2)N=C(c2ccc(OCCCO)cc2)O[C@@H]1c1ccccc1`, the z-score in test [1] was 0.255; in test [2], -0.0792 (inactive); in test [3], 0.275 (inactive); in test [5], 1.13 (inactive); in test [6], 1.45 (inactive); in test [7], 0.297 (inactive). In addition, the z-score is -0.483 (inactive) in test [8] and 0.482 in test [9]. The composite z-score in test [4] is 1.61 (inactive); in test [10], -0.237.
